{
  "source": "PubChem BioAssay (EPA / NIEHS)",
  "note": "Active and inactive are the calls of the source. How the source made its calls: active means hit-call score of the fitted dose curve at least 0.9, where 1 is the maximum; inactive means score below 0.9.",
  "data": [
    {"experiment": "ATG_ERE_CIS: Attagene CIS-FACTORIAL HepG2 Assay for Estrogen Response Element (ERE) (AID 2282940)", "settings": "HepG2 ERE cis-reporter, Attagene RNA transcript; actives raise or lower the signal", "protocol": "ATG_CIS is a cell-based, multiplexed-readout assay that uses HepG2, a human liver cell line, with measurements taken at 24 hours after chemical dosing in a 24-well plate.ATG_ERE_CIS is one of 52 assay component(s) measured or calculated from the ATG_CIS assay. It is designed to make measurements of mRNA induction, a form of inducible reporter, as detected with fluorescence intensity signals by Reverse transcription polymerase chain reaction (RT-PCR) and Capillary electrophoresis technology.Data from the assay component ATG_ERE_CIS was analyzed into 1 assay endpoint. This assay endpoint, ATG_ERE_CIS, was analyzed with bidirectional fitting relative to DMSO as the negative control and baseline of activity. Using a type of inducible reporter, measures of mRNA for gain or loss-of-signal activity can be used to understand the reporter gene at the transcription factor-level as they relate to the gene ESR1. Furthermore, this assay endpoint can be referred to as a primary readout, because this assay has produced multiple assay endpoints where this one serves a reporter gene function. To generalize the intended target to other relatable targets, this assay endpoint is annotated to the nuclear receptor intended target family, where the subfamily is steroidal.\nHuman liver HepG2 cells are transiently transfected with multiple reporter transcription units (MRTUs) in 6-well plates using FuGene 6 reagent (Roche; 3 ml FuGene/1 mg DNA). The MRTU constructs are regulated by a cis-regulating element (promoter). […] A major difference between the CIS and TRANS system is that in CIS activities of endogenous TFs are measured, whereas the TRANS assay evaluates changes in activities of exogenous, chimeric NR-Gal4 proteins. […] At the end of 24 hour incubation, total RNA was isolated using TriZol reagent (Invitrogen). The isolated RNA is then reverse-transcribed using oligo(dT) primer and Mo-MLV reverse transcriptase (Invitrogen) with DNAse I (Ambion) treatment for 30 min. The one-tenth of the produced cDNA was amplified by PCR using Taq DNA polymerase (Invitrogen) and two reporter sequence-specific primers. The PCR products were fluorescently labeled by primer extension with 6-arboxyfluorescein (6-FAM) 5'-labeled reporter sequence-specific primer (2 min at 95 C, 20 s at 68 C and 10 min at 72 C) and these products were digested with 5U of HpaI (New England Biolabs) for 2h at 37 C. The fragments were purified using Qiaquick PCR columns (Qiagen), analyzed on an ABI 3130xL genetic analyzer (Applied Biosystems) with peak positions identified by using a set of X-rhodamine (ROX)-labeled MapMarker1000 molecular weight standards (BioVentures). The raw capillary electrophoresis data was processed using Attagraph software (Attagene).", "values": [
      {"smiles": "CC/C=C\\CCOC(=O)c1ccccc1O", "outcome": "inactive"},
      {"smiles": "CCC[Si](OC)(OC)OC", "outcome": "inactive"},
      {"smiles": "CCOC(=O)c1ccc(C)cc1", "outcome": "inactive"},
      {"smiles": "CCCCCCCC(=O)OCC", "outcome": "inactive"},
      {"smiles": "CC1CCC(C(C)(C)S)C(=O)C1", "note": "(stereo not given)", "outcome": "inactive"},
      {"smiles": "CCc1cccc(C)c1N", "outcome": "inactive"},
      {"smiles": "C=CC(C)(O)CC/C=C(\\C)CC", "note": "(stereo not given)", "outcome": "inactive"},
      {"smiles": "CC(C)OC(=O)c1ccccc1", "outcome": "inactive"},
      {"smiles": "Nc1cccc(N)n1", "outcome": "inactive"},
      {"smiles": "CCCc1ccc(O)c(OC)c1", "outcome": "inactive"},
      {"smiles": "Cc1ccc(C)c(OCCCC(C)(C)C(=O)O)c1", "AC50": "75.2 µM (active)"},
      {"smiles": "CCOC(=O)c1ccccc1C", "outcome": "inactive"},
      {"smiles": "O=C1CCCN1C1CCCCC1", "outcome": "inactive"},
      {"smiles": "O=S(=O)(O)c1ccc(N=Nc2c(O)ccc3ccccc23)cc1", "AC50": "33.5 µM (active)"},
      {"smiles": "O=C(Nc1ccccc1)c1cc(Cl)ccc1O", "outcome": "inactive"},
      {"smiles": "CCCCCCCC(=O)OCC(COC(=O)CCCCCCC)OC(=O)CCCCCCC", "outcome": "inactive"},
      {"smiles": "CC=CC(=O)OCC(C)C", "outcome": "inactive"},
      {"smiles": "CO[Si](CCCS)(OC)OC", "AC50": "68.7 µM (active)"},
      {"smiles": "COC(OC)(C(=O)c1ccccc1)c1ccccc1", "AC50": "2.01 µM (active)"},
      {"smiles": "CCCCCCCCCCCC(=O)OCC", "outcome": "inactive"},
      {"smiles": "C=C(C)C(=O)OCCOC(=O)C(=C)C", "outcome": "inactive"},
      {"smiles": "CCN1CCCC1=O", "outcome": "inactive"},
      {"smiles": "CCOC(=O)CC(=O)c1ccccc1", "outcome": "inactive"},
      {"smiles": "C=CC(=O)NCOCCCC", "outcome": "inactive"},
      {"smiles": "CC1C(C)(C)C2=C(C(=O)CCC2)C1(C)C", "note": "(stereo not given)", "AC50": "26.6 µM (active)"},
      {"smiles": "O=C(O[C@@H]1Cc2c(O)cc(O)cc2O[C@@H]1c1cc(O)c(O)c(O)c1)c1cc(O)c(O)c(O)c1", "outcome": "inactive"},
      {"smiles": "O=C(O)C(F)(F)C(F)(F)C(F)(F)C(F)(F)C(=O)O", "outcome": "inactive"},
      {"smiles": "C=C[C@@]1(C)CC(=O)[C@]2(O)[C@@]3(C)[C@@H](O)CCC(C)(C)[C@@H]3[C@H](O)[C@H](OC(C)=O)[C@@]2(C)O1", "AC50": "0.895 µM (active)"},
      {"smiles": "N#Cc1ccc(C2CCCc3cncn32)cc1", "note": "(stereo not given)", "AC50": "25.4 µM (active)"},
      {"smiles": "O=C(Cl)c1c(Cl)c(Cl)c(C(=O)Cl)c(Cl)c1Cl", "outcome": "inactive"},
      {"smiles": "O=C(O)c1cc(O)c2ccccc2c1O", "AC50": "0.513 µM (active)"},
      {"smiles": "O=c1c(O)c(-c2ccc(O)cc2O)oc2cc(O)cc(O)c12", "AC50": "0.65 µM (active)"},
      {"smiles": "O=C(O)/C=C/c1ccccc1", "AC50": "42.5 µM (active)"},
      {"smiles": "COc1ccc(-c2coc3cc(O)cc(O)c3c2=O)cc1", "AC50": "0.397 µM (active)"},
      {"smiles": "CCCCC(CC)COC(=O)/C=C/c1ccc(OC)cc1", "note": "(stereo not given)", "outcome": "inactive"},
      {"smiles": "CC(C)(CO)COC(=O)C(C)(C)CO", "outcome": "inactive"},
      {"smiles": "COc1nccnc1CC(C)C", "outcome": "inactive"},
      {"smiles": "CCCCCCCO", "AC50": "30 µM (active)"},
      {"smiles": "CCC(C)(O)CCCC(C)C", "note": "(stereo not given)", "outcome": "inactive"},
      {"smiles": "CC(C)=CCCC(C)=CC#N", "AC50": "172 µM (active)"}
    ]}
  ]
}
